Experimental data taken from PubChem BioAssay (NCATS).
Inconclusive results are not listed. Where a call stands in place of a potency, no number is given. Activity calls are given as the source filed them. Calls follow the shape of the dose curve; as a rule, active = well fitted inhibition curve with a large enough effect; inconclusive = small, poorly fitted or top-dose-only effect; inactive = flat fitted curve, though single readings scatter.

Test system: FAB9
Test: qHTS profiling for inhibitors of Plasmodium falciparum proliferation (AID 504749); also: nearly all actives have a fitted effect of over 60% in size
Conditions: P. falciparum in erythrocytes, SYBR Green DNA, 72 h; series mostly up to 28.7 µM
In short: (§1)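 Quantitative HTS: compounds pinned into medium, infected erythrocytes added (0.3% parasitemia, 2.5% hematocrit), 72 h culture at 37 C under 5% CO2. Saponin/Triton lysis with SYBR Green I, overnight RT, then fluorescence read.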
Potency is read from the fitted curve at half-maximal effect.

Question: How did the Potency turn out when `C=C1C(=CC=C2CCC[C@@]3(C)[C@@H]2CC[C@H]3[C@H](C)CCCC(C)C)C[C@@H](O)C[C@@H]1O` was run?
Answer: The Potency was “inactive”.

Question: Which Potency does the source give for `O=C(COc1ccc(Cl)cc1)OCCNC12CC3CC(CC(C3)C1)C2` here?
Answer: The Potency was “inactive”.

Question: `CCOC(=O)C1=C(C)NC(C)=C(C(=O)OCC)C1c1ccccc1C=CC(=O)OC(C)(C)C` was tested. Which Potency did it give?
Answer: Its Potency is 11.2 µM (active).

Question: Which Potency does the source give for `CN=C(NC#N)Nc1ccc(C2=NNC(=O)C[C@@H]2C)cc1` here?
Answer: The Potency was “inactive”.

Question: For `CCCCCCCC(=O)O`, which Potency is on record?
Answer: Its Potency is “inactive”.

Question: How did the Potency turn out when `O=CCCCC=O` was run?
Answer: Its Potency is “inactive”.

Question: With `O=C(Nc1ccc(Br)cc1)c1cc(Br)c(Br)s1` as the compound, how does the Potency read?
Answer: Its Potency is “inactive”.

Question: With `CCCCC(=O)O[C@]1(C(=O)CO)[C@H](C)C[C@H]2[C@@H]3CCC4=CC(=O)C=C[C@]4(C)[C@@]3(F)[C@@H](O)C[C@@]21C` as the compound, how does the Potency read?
Answer: The Potency was “inactive”.

Question: `CCCCCC(CC)COC(=O)CC(C(=O)OCC(CC)CCCC)S(=O)(=O)O` (configuration not stated) was tested. Which Potency did it give?
Answer: Its Potency is “inactive”.

Question: For `O=C1CSC2(CCN(CCCN3c4ccccc4Sc4ccc(Cl)cc43)CC2)N1`, which Potency is on record?
Answer: The Potency was “inactive”.

Question: Which Potency does the source give for `CCOC(=O)C1=CC2(CC)CCCN3CCc4c(n1c1ccccc41)C32` (configuration not stated) here?
Answer: Its Potency is 7.94 µM (active).

Question: For `O=C(O)CCC(=O)C(=O)O`, which Potency is on record?
Answer: Its Potency is “inactive”.

Question: How did the Potency turn out when `O=C(O)c1cc(=O)c2c3nc4ccccc4oc-3cc(=O)c2[nH]1` was run?
Answer: Its Potency is “inactive”.

Question: How did the Potency turn out when `CC(Cc1ccc(O)c(O)c1)C(C)Cc1ccc(O)c(O)c1` (configuration not stated) was run?
Answer: Its Potency is “inactive”.

Question: How did the Potency turn out when `C#C[C@]1(O)CC[C@H]2[C@@H]3CCC4=CCCC[C@@H]4[C@H]3C(=C)C[C@@]21CC` was run?
Answer: Its Potency is “inactive”.

Question: How did the Potency turn out when `CCN(CC)CCOc1ccc(-c2nc3cc(Cl)ccc3s2)cc1` was run?
Answer: Its Potency is “inactive”.

Question: `CN(C)CCCN1c2ccccc2C(C)(C)c2ccccc21` was tested. Which Potency did it give?
Answer: Its Potency is “inactive”.

Question: For `IC(I)I`, which Potency is on record?
Answer: The Potency was “inactive”.

Question: With `CC1=C(/C=C/C(C)=C/C=C/C(C)=C/CO)C(C)(C)CCC1` as the compound, how does the Potency read?
Answer: The Potency was “inactive”.

Question: Which Potency does the source give for `COC(=O)[C@H]1[C@H]2CC3c4[nH]c5ccccc5c4CCN3C[C@@H]2CC[C@@H]1O` (some centres not stated) here?
Answer: Its Potency is “inactive”.

Question: For `O=S(=O)(O)c1cc(O)c2c(N=Nc3ccc(Nc4ccccc4)c4c(S(=O)(=O)O)cccc34)cc(S(=O)(=O)O)cc2c1`, which Potency is on record?
Answer: The Potency was “inactive”.

Question: `NC(=O)c1ncn(C2OC(CO)C(O)C2O)n1` (configuration not stated) was tested. Which Potency did it give?
Answer: The Potency was “inactive”.

Test system: GB4
Test: as above
Conditions: P. falciparum in erythrocytes, SYBR Green DNA, 72 h; series mostly up to 28.7 µM
In short: as §1

Question: How did the Potency turn out when `C=C1C(=CC=C2CCC[C@@]3(C)[C@@H]2CC[C@H]3[C@H](C)CCCC(C)C)C[C@@H](O)C[C@@H]1O` was run?
Answer: Its Potency is “inactive”.

Question: With `CCOC(=O)C1=C(C)NC(C)=C(C(=O)OCC)C1c1ccccc1C=CC(=O)OC(C)(C)C` as the compound, how does the Potency read?
Answer: Its Potency is 10.7 µM (active).

Question: With `CCCCCCCC(=O)O` as the compound, how does the Potency read?
Answer: Its Potency is “inactive”.

Question: How did the Potency turn out when `CC(=O)Oc1cc(C)c(OC(C)=O)c2ccccc12` was run?
Answer: Its Potency is 7.57 µM (active).

Question: How did the Potency turn out when `O=C1CSC2(CCN(CCCN3c4ccccc4Sc4ccc(Cl)cc43)CC2)N1` was run?
Answer: The Potency was 16.9 µM (active).

Question: How did the Potency turn out when `CCCCCCOc1ccc(C(=N)N(CCCC)CCCC)c2ccccc12` was run?
Answer: Its Potency is 10.7 µM (active).

Question: How did the Potency turn out when `O=C(O)CCC(=O)C(=O)O` was run?
Answer: Its Potency is “inactive”.

Question: For `O=C(O)c1cc(=O)c2c3nc4ccccc4oc-3cc(=O)c2[nH]1`, which Potency is on record?
Answer: The Potency was 16.9 µM (active).

Question: For `C#C[C@]1(O)CC[C@H]2[C@@H]3CCC4=CCCC[C@@H]4[C@H]3C(=C)C[C@@]21CC`, which Potency is on record?
Answer: Its Potency is “inactive”.

Question: For `CCN(CC)CCOc1ccc(-c2nc3cc(Cl)ccc3s2)cc1`, which Potency is on record?
Answer: Its Potency is 16.9 µM (active).

Question: For `IC(I)I`, which Potency is on record?
Answer: Its Potency is “inactive”.

Question: Which Potency does the source give for `O=S(=O)(O)c1cc(O)c2c(N=Nc3ccc(Nc4ccccc4)c4c(S(=O)(=O)O)cccc34)cc(S(=O)(=O)O)cc2c1` here?
Answer: The Potency was “inactive”.

Question: With `CC[C@@]1(O)C(=O)OCc2c1cc1n(c2=O)Cc2cc3c([N+](=O)[O-])cccc3nc2-1` as the compound, how does the Potency read?
Answer: The Potency was 6.75 µM (active).

Question: `Clc1cc(Cl)c(OCC#CI)cc1Cl` was tested. Which Potency did it give?
Answer: Its Potency is 10.7 µM (active).

Question: With `COc1cc(-c2ccc(-[n+]3nc(-c4ccccc4)nn3-c3ccc([N+](=O)[O-])cc3)c(OC)c2)ccc1-[n+]1nc(-c2ccccc2)nn1-c1ccc([N+](=O)[O-])cc1` as the compound, how does the Potency read?
Answer: Its Potency is 12 µM (active).
